Source: PubChem BioAssay (Emory University Molecular Libraries Screening Center)
14-3-3g Raf = modulators of 14-3-3 gamma protein binding, primary screen, biochemical, fluorescence polarization. 0.19% of 160,000 active. AID 422, 2006. inhibition, % at 40 µM. FP, 14-3-3gamma / TMR-pS259-Raf peptide binding; in the data active means inhibition above about 30%;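 further: 0% = protein plus tracer without compound and 100% = blank with tracer alone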
Target sequence (P61981 whole entry, looked up): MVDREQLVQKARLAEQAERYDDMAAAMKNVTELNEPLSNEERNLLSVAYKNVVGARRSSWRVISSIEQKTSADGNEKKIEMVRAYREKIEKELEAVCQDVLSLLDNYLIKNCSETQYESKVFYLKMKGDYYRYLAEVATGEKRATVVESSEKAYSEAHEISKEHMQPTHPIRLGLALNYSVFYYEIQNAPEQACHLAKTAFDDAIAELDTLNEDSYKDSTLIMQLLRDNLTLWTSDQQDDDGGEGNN
* marks the source's active call; other numbers are inactive results. Only a selection was taken, and hits are over-represented in it overall.

SMILES	14-3-3g Raf
C[C@H](Cc1ccc(O)c(O)c1)[C@@H](C)Cc1ccc(O)c(O)c1	-10
CCCOC(=O)C1=C(C)NC2=C(C(=O)CC(C)(C)C2)C1c1ccc(C)o1 (stereo unspecified)	-5
CCC(Cc1ccccc1)n1c(SCc2cc(=O)n3cc(Cl)ccc3n2)nc2ccccc2c1=O (stereo unspecified)	-13
COc1ccccc1N=Cc1c(O)c(C(=O)Nc2ccccc2OC)cc2ccccc12	78*
Cc1ccccc1CNC(=O)c1ccc(N(C)S(=O)(=O)c2ccccc2)cc1	-5
Cc1ccc(N2C(=O)c3cccc4c(Cl)ccc(c34)C2=O)cc1	-35
CCOc1ccc(NC(=O)c2cc(-c3cccs3)nc3ccccc23)cc1	-2
Cc1[nH]c2ccccc2c1SCCNC(=O)C12CC3CC(CC(C3)C1)C2	-6
Cc1cccc(C2C=C(c3ccc(Cl)cc3)Nc3nnnn32)c1 (stereo unspecified)	-20
O=C(NCC1CCCO1)c1cnn2c(C(F)(F)F)cc(-c3cccs3)nc12 (stereo unspecified)	-15
Cc1cc(=O)oc2c(CN3CCCCC3)c(O)c(Cl)cc12	-7
Cc1ccc(C2C=C(c3cccs3)Nc3nnnn32)cc1 (stereo unspecified)	37*
COC(=O)Cn1nc2c3c(cccc31)C(=O)c1ccccc1-2	-11
COc1ccc(OC)c(-n2cnc3cc(C(=O)O)ccc32)c1	-19
CN(C(=O)c1ccc2c(c1)C(=O)c1ccccc1-2)c1ccc([N+](=O)[O-])cc1	-3
Cc1ccccc1NC(=O)c1ccccc1C	-1
C=CCSc1nnc2c(n1)OC=Nc1ccc(Br)cc1-2	-7
Fc1cccc(C2C=C(c3cccs3)Nc3nnnn32)c1 (stereo unspecified)	63*
CCN(CC)CCn1c(=O)[nH]c2ccccc2c1=O	-4
Clc1ccc(-n2ncnc2-c2cccs2)cc1	-9
CCSc1nnc2c(n1)OC(c1ccc(C(=O)O)cc1)Nc1ccccc1-2 (stereo unspecified)	3
CC(=O)Nc1ccc(N=Cc2c(OC(=O)c3cccc4ccccc34)ccc3ccccc23)cc1	3
COc1ccccc1NC(=O)c1cc2ccccc2c(C=Nc2ccc(NC(C)=O)cc2)c1O	73*
O=C(O)c1ccc2c(=O)n(CCCN3CCCC3=O)c(=S)[nH]c2c1	-8
Cc1ccc(C)c(Nc2cc(C(=O)NCc3ccccn3)c3ccccc3n2)c1	8
SMILES	14-3-3g Raf
CC(=O)Nc1ccc(N=Cc2c(O)c(C(=O)Nc3ccccc3)cc3ccccc23)cc1	174*
COc1ccc(C2CC(=O)C3=C(C2)NC(C)=C(C(=O)OCC(C)C)C3c2ccccc2OC)cc1 (stereo unspecified)	-3
CSc1nnc2c3ccccc3n(CCc3ccccc3)c2n1	3
Cc1ccccc1-n1c(SCc2ccccc2)nnc1-c1cccnc1	1
N#CC(C#N)C(C#N)(C#N)C1CCCCC1=O (stereo unspecified)	142*
O=C(NC1CC1)c1cnn2c(C(F)(F)F)cc(-c3ccccc3)nc12	-12
Cc1cc(=O)oc2c(CN3CCC(C)CC3)c(O)c(Cl)cc12	60*
COc1ccc(OC)c(C=Cc2ccc3cccc(O)c3n2)c1	-4
O=C(O)CC(C(=O)OC1CCCCC1)N1CCOCC1 (stereo unspecified)	3
CCOC(=O)c1cccc(NC(=O)c2ccccc2Br)c1	-6
CCn1cnc2sc(C(=O)N3CCCc4ccccc43)c(C)c2c1=O	7
Cc1ccc(C(=O)Nc2ccc(NC(=O)c3ccc(C(C)(C)C)cc3)cc2)cc1	1
CN(CC(=O)NC(C)(C)C)S(=O)(=O)c1ccc(Br)s1	0
CCCSc1nnc2c(n1)OC(c1cc3c(cc1Cl)OCO3)Nc1ccccc1-2 (stereo unspecified)	-50
O=C(CSc1nnc(-c2ccccc2)n1-c1ccccc1)NC1CC1	-5
Cc1cccc(-n2c(CSc3nc4ccccc4n3C)nc3ccccc3c2=O)c1C	-1
Oc1ccc2ccccc2c1/C=N/n1cnnc1	-8
CCSc1nnc2c(n1)OC(c1ccc(CC)cc1)Nc1ccccc1-2 (stereo unspecified)	18
N#Cc1c(NC(=O)c2cc(S(=O)(=O)N3CCCCC3)ccc2Cl)sc2c1CCCC2	-7
CC1=C(C(=O)OCCOc2ccccc2)C(c2cccc([N+](=O)[O-])c2)NC(=O)N1 (stereo unspecified)	34*
CCOc1ccccc1C1Oc2nc(SC)nnc2-c2ccccc2N1C(C)=O (stereo unspecified)	-1
Cc1ccc(C(C)C)c(OCC(=O)Nc2ccc(C)c(C)c2)c1	-11
COc1ccccc1N=c1oc2ccc3ccccc3c2cc1C(=O)NC(C)=O	-24
Cc1cccc(C(=O)Nc2ccc(O)cc2)c1	2
CC1CCCC(NC(=O)c2cc(S(=O)(=O)N3CCCC3)ccc2F)C1C (stereo unspecified)	-4
SMILES	14-3-3g Raf
CCNc1c2c3c(cccc3n(C)c1=O)C(=O)c1ccccc1-2	54*
O=C(c1cccs1)N1CC(=O)N(CCc2ccccc2)C(=O)C1	-33
O=C(NC1CCCCC1)c1cccc(C(=O)NC2CCCCC2)n1	3
Cc1nc(N=Nc2ccc(S(=O)(=O)O)cc2S(=O)(=O)O)c(COP(=O)(O)O)c(C=O)c1O	35*
Cc1cccc(N=Cc2c(O)c(C(=O)Nc3ccccc3C)cc3ccccc23)c1	-16
COC(=O)c1ccc(C(=O)OC)c(NC(=O)c2ccc(OC)cc2OC)c1	-33
Cn1c(=O)c2c(SCC(=O)N3CCc4ccccc43)nc(-c3ccco3)nc2n(C)c1=O	-22
Nc1ccc2oc(CCc3nc4cc(N)ccc4o3)nc2c1	-9
Nc1ccc(NCCO)c(N)c1	91*
CN1c2c(ccc3ccccc23)C(C)(C)C12C=Cc1cc([N+](=O)[O-])ccc1O2 (stereo unspecified)	-365
CCOc1cc(C2C(C(=O)OC)=C(C)NC3=C2C(=O)c2ccccc23)ccc1OCc1ccccc1F (stereo unspecified)	-56
CCc1ccc(C2=CC(c3cccc(C)c3)n3nnnc3N2)cc1 (stereo unspecified)	-6
COc1ccc(OC)c(NC(=O)CCN2CCCC(C)C2)c1 (stereo unspecified)	35*
CCOc1ccc(-n2nc3ccc(NC(=O)c4ccc(OCc5ccccc5)cc4)cc3n2)cc1	0
CCc1ccccc1N(C)S(=O)(=O)c1ccc2[nH]cc(C(=O)O)c(=O)c2c1	63*
O=C(Nc1ccccc1)c1cc2ccccc2c(C=Nc2ccc(Cl)cc2)c1O	0
CSc1nnc2c3ccccc3n(Cc3ccccc3)c2n1	-7
O=C(O)C1Cc2c([nH]c3ccccc23)CN1 (stereo unspecified)	-2
CC(=O)Nc1ccc(NC(=O)CSc2nnc(C)s2)cc1	-4
COc1ccc2c(c1N)C(=O)c1ccccc1C2=O	-80
COc1ccccc1Cn1c(C(C)O)nc2ccccc21 (stereo unspecified)	-2
CCOc1ccccc1-n1cnc2cc(C(=O)O)ccc21	57*
